Compound activity deposited in PubChem BioAssay by National Center for Advancing Translational Sciences (NCATS).
HSD17B inh: HSD17B dehydrogenase inhibition | Q99714 | recombinant HSD17B10, NADH fluorescence kinetic | Potency, µM (doses to about 57.1 µM), for the others: at the top dose activity change, negative = inhibition, actives largely listed as inhibitors | actives 7.6% (n = 75,000) | AID 893;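 note: the protocol describes HADH2 (HSD17B10) and not the HSD17B4 of the title; potency is the fitted concentration of half-maximal effect; % is set by controls: 0 for no effect and ±100 for the full control effect; nearly all actives have a fitted effect of over 70% in size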
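Enzyme plus compound, 15 min room temperature; substrate mix added (NAD+ 1 mM, beta-hydroxybutyryl-CoA 90 uM final); plates read kinetically for NADH fluorescence. HADH2 was His-tagged, E. coli-derived, 20 nM.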
4MU fluor: 4-MU region autofluorescence; AID 589; compound autofluorescence, 340/450 nm, 4-MU equivalents; hits give high values; actives 11% (n = 59,000); max dye-equivalent concentration, M; in the data active = max dye-equivalent concentration above about 10 nM; inconclusive = mostly about 1.1 nM to 9.6 nM
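Intrinsic fluorescence at 340/450 nm (ex/em) was read after 15 min at room temperature in pH 8.0, 100 mM Tris. Each compound concentration expressed as 4-MU-equivalent concentration from a six-point 4-MU standard series on each plate.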
CRE Fsk mod: modulators of forskolin-stimulated CRE signaling in CHO cells | CHO CRE-bla reporter (cAMP response element driving beta-lactamase), forskolin EC10, beta-lactamase ratio | Potency, µM (highest dose often 38.2 µM), inactives show at the top dose activity change, negative = inhibition, hits mostly activators | actives 2.5% (n = 71,000); active = well fitted activation curve with a large enough effect in the signal ratio, with a control signal flat, not every such curve was filed as active; inconclusive = small, poorly fitted or top-dose-only effect, or effect the other way, or a change in a side signal; the % refers to the signal ratio; note: potency is the fitted concentration of half-maximal effect; % of control where 0% means no effect
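Using CellSensor CRE-bla CHO cells in Opti-MEM with 0.5% dialyzed FBS, compounds were titrated with EC10 NKH 477 for 3 h at 37 °C. CCF4 ratio (460/530 nm) gave %Activity; AC50 derived.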
HADH2 inh: blocks human hydroxyacyl-CoA dehydrogenase type II; actives 3.4% (n = 73,000); Q99714; recombinant HADH2, NADH fluorescence, beta-hydroxybutyryl-CoA; AID 886; Potency, µM (doses to about 57.1 µM), without a hit: at the highest dose activity change, negative = inhibition, hits mostly inhibitors; note: potency is the fitted concentration of half-maximal effect; % is set by controls: 0 for no effect and ±100 for the full control effect; nearly all actives have a fitted effect of over 60% in size
Target sequence (Q99714 whole entry, looked up, one chain of several): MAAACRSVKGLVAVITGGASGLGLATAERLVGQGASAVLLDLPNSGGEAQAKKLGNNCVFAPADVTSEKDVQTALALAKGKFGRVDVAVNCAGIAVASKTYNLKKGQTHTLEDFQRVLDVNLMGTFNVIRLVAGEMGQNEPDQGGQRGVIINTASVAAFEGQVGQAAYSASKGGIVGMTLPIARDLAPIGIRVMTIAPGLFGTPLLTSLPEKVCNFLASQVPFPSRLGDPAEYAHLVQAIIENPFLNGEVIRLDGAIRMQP
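20 nM HADH2 + cpd, 15 min RT; add 1 mM NAD+/90 uM beta-hydroxybutyryl-CoA; kinetic fluorescence 360/450 nm, 4 min. Tris-HCl pH 9.0, 0.01% Tween-20.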
A350 fluor: A350 region autofluorescence. Compound autofluorescence, 340/450 nm, Alexa 350 dye-equivalents; hits give high values. actives 11% (n = 59,000). AID 590. max dye-equivalent concentration, M; in the data active = max dye-equivalent concentration above about 10 nM; inconclusive = mostly about 1.1 nM to 9.6 nM
AID923: qHTS Assay for Allosteric/Competitive Inhibitors of Caspase-1: Spectroscopic Profiling in AFC Spectral Region | compound fluorescence, AFC spectral region (405/520 nm) | Potency, µM (top dose mostly 57.5 µM), for the others: top-dose fluorescence increase, usual class: activators | AID 923, 2007 | actives 1.1% (n = 75,000); note: potency is the fitted concentration of half-maximal effect; 0% is about no effect
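Baseline compound fluorescence (AFC region, 405 nm ex/520 nm em) taken from the intercept of kinetic reads with 50 nM caspase-1 and 5 uM Ac-WEHD-AFC; normalized to an on-plate AFC standard curve; compounds titrated up to 57 uM.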
Starred values were filed as active, the others as inactive; i = inactive; ? = inconclusive; nt = no result shown; [ ] = dose if it differs, or a comment. Hits are enriched below; roughly 14% of the tested compounds scored in any of these assays. Unless noted, calls come from the whole dose curve; as a rule, active = well fitted curve in the direction sought with a large enough effect; inconclusive = small, poorly fitted or top-dose-only effect, or another doubt; inactive = no such curve, though single readings can be large; an effect the other way counts as inactive or inconclusive.

SMILES | HSD17B inh | 4MU fluor | CRE Fsk mod | HADH2 inh | A350 fluor | AID923
COC(C1CCCCC1)C(C)C(OCc1cccc(Br)c1)C(C)CO (configuration not stated) | 2%[11.4 µM] | nt | nt | 12%[11.4 µM] | nt | -2%[11.5 µM]
CCC(=O)Nc1ccc(-c2nnc(-c3ccccc3)o2)cc1 | nt | ? | nt | nt | 1e-08M* | nt
CC1(C)CCCN(C(=O)c2coc(=O)c(Br)c2)C1 | 32µM* | 9.7e-07M* | -1% | 13µM* | 1.3e-06M* | 5%
CCOC(=O)c1c(-c2cccs2)csc1NC(=O)c1ccco1 | ? | 1.5e-08M* | 12% | -27% | 1.5e-08M* | 0%
CCOC(=O)c1oc2ccccc2c1NC(=O)c1ccc2c(c1)OCO2 | ? | 3e-08M* | ? | i | 3.8e-08M* | 0%
CCOC(=O)N/N=C1/C[C@@H](O)[C@@H](O)[C@@H]2[C@@H]3C(=O)N(c4cccc(Oc5ccccc5)c4)C(=O)[C@H]3CC[C@H]12 | 3%[11.4 µM] | nt | nt | 16%[11.4 µM] | nt | -4%[11.5 µM]
CC(C)NC(=O)[C@@H]1C[C@H]1[C@@H](NC(=O)OCc1ccccc1)c1ccccc1 | 18% | nt | -10% | 8% | nt | 1%
CC(=O)OC1CC[C@@]2(C)C3=CC(=O)[C@]4(C)C(CC5OC6(OCC(C)CC6Br)C(C)C54)C3CC[C@H]2C1 (some centres not stated) | 5% | nt | nt | nt | nt | -3%
COc1cc2c(OC)cccc2cc1C(=O)O | 25µM* | 1.9e-07M* | -7% | 25µM* | 2.1e-07M* | 0%
O=C(Nc1ccc(Cl)cc1)c1ccc2c(c1)OCO2 | 1% | 2.6e-08M* | 9% | 6% | 3.1e-08M* | 3%
CCOc1ccccc1N(C(=O)c1snc(C(N)=O)c1N)C(C(=O)NC1CCCC1)c1ccco1 (configuration not stated) | 10µM* | 7.4e-08M* | 0% | -6% | 7.8e-08M* | 6%
CC1C(C#N)=C(N)OC2=C1C(=O)CCC2 (configuration not stated) | 2% | i | -4% | -6% | ? | 3%
CCCS(=O)(=O)N1CCCC(C(=O)NCCc2ccc(OC)c(OC)c2)C1 (configuration not stated) | 12% | i | -2% | 2% | i | 0%
CC=C(/C(=C/C)c1ccc(O)cc1)c1ccc(O)cc1 | -23%[25.6 µM] | i | -11%[17.1 µM] | ? | i | -2%[25.7 µM]
CC(C)OC(=O)CSc1nc(N)c(C#N)c(-c2cccs2)c1C#N | ? | nt | ? | ? | nt | 0%
NC(=O)c1ncn([C@H]2O[C@@H](CO)[C@@H](O)[C@@H]2O)n1 | -3%[25.6 µM] | i | -14%[17.1 µM] | -3%[25.6 µM] | i | -1%[25.7 µM]
COc1ccc2c(c1)c(C(=O)CN1CCC3(CC1)OCCO3)c(C)n2C | -1% | i | ? | 8% | i | 2%
CCCC[C@@H]1C[C@H]1C(NC(=O)Cc1ccccc1)c1ccc(Cl)cc1 (some centres not stated) | 11% | nt | 15% | -6% | nt | -1%
CO[C@@H](C(C)C)[C@@H](C)[C@@H]1OC(=O)C[C@@H]1O | 5%[11.4 µM] | nt | nt | -3%[11.4 µM] | nt | 4%[11.5 µM]
O=C(c1cn[nH]c1)c1cc(F)ccc1O | -8% | i | -11% | -22% | i | -1%
Nc1nc2ncc(CNc3ccc(C(=O)NC(CCC(=O)O)C(=O)O)cc3)nc2c(=O)[nH]1 (configuration not stated) | -1% | nt | nt | nt | nt | 0%
O=C1/C(=N/n2cnnc2)c2ccccc2N1Cc1ccccc1 | 16µM* | 5.8e-08M* | 0% | ? | 7.5e-08M* | 1%
CC(C)(C)OC(=O)[C@H]([C@@H]1N[C@@H](C(=O)O)C(C)(C)S1)N1C(=O)c2ccccc2C1=O | 2%[11.4 µM] | 4.8e-08M* | 3%[7.6 µM] | 6%[11.4 µM] | 5.4e-08M* | -1%[11.5 µM]
CCOc1ccc2c(O)csc2c1 | 25µM* | ? | -7% | ? | ? | 1%
CC(=O)Nc1nc2c(c3c1c(=O)oc1ccccc13)CCCCC2 | -2% | 2.1e-08M* | 11% | -1% | 2.2e-08M* | 1%
SMILES | HSD17B inh | 4MU fluor | CRE Fsk mod | HADH2 inh | A350 fluor | AID923
Cc1c(NC(=O)c2cc(-c3ccccc3)on2)c(=O)n(-c2ccccc2)n1C | -16% | 1.4e-08M* | ? | 10% | 1.6e-08M* | 3%
Cc1nc(NC2CCCCC2)c2nc(-c3ccccc3)n(CCN3CCCCC3)c2n1 | 13µM* | nt | ? | ? | nt | 0%
FC(F)(F)c1ccccc1-c1nccc(-n2ccnc2)n1 | 25µM* | i | ? | -19% | i | 5%
OCCN1CCOCCN(CCO)CCOCC1 | 1% | i | 5% | -8% | i | -2%
COC(=O)c1c(-c2cccs2)csc1NC(=O)c1cccnc1 | -17% | 1.1e-08M* | ? | 1% | ? | 4%
O=C(CC1CCS(=O)(=O)C1)Nc1ccc[nH]c1=O (configuration not stated) | 25µM* | 2.4e-07M* | ? | -11% | 2e-07M* | 5%
Cc1ccc2c(n1)sc1c(N)ncnc12 | 32µM* | ? | ? | -3% | ? | 2%
C=C1CCC(O)C/C1=C\C=C1/CCCC2(C)C1CCC2C(C)/C=C/C(C)C(C)C (configuration not stated) | 4% | nt | nt | nt | nt | -4%
CC(=O)OC1CC[C@]2(C)C(CC(OC(C)=O)[C@]3(C)C2CC[C@@]2(C)C(c4ccoc4)OC(=O)C4O[C@]432)C1(C)C (some centres not stated) | -5% | nt | nt | nt | nt | -1%
Fc1ccc2c(c1)[C@H]1OCC[C@H]1[C@@H](c1ccco1)N2 | 32µM* | 2.5e-07M* | ? | ? | 2.8e-07M* | 2%
O=C(O)c1cnn(-c2ccccc2)c1-n1cccc1 | -4% | nt | -8% | -8% | nt | 1%
C=CCNS(=O)(=O)c1ncnc2nc[nH]c12 | 2%[11.4 µM] | i | ? | -3%[11.4 µM] | i | -1%[11.5 µM]
COCCN(CCOC)c1nc(C)nc2c1nc(-c1ccccc1)n2CCN1CCOCC1 | nt | nt | 13µM* | 20% | nt | 1%
Clc1ccccc1-c1cncnc1NCCN1CCOCC1 | 2% | i | 10% | -1% | i | 1%
O=c1cc(CN2CCC3(CC2)OCCO3)c2c(ccc3ccccc32)o1 | -1% | 1.4e-08M* | ? | -4% | 1.5e-08M* | 1%
Cc1ccc(-n2c3c(cc(C(=O)NCc4ccco4)c2=O)C(=O)CC(C)(C)C3)cc1 | 25µM* | nt | ? | ? | nt | 0%
CSc1nc2nc(C)cc(-c3ccccc3)n2n1 | 32µM* | i | ? | ? | ? | 0%
CCCCNC(=O)c1c(N)n(/N=C/c2ccccn2)c2nc3ccccc3nc12 | 1% | i | -8% | 5% | i | 0%
COc1ccccc1-c1cc(Nc2ccc(F)cc2)ncn1 | ? | i | ? | 9% | i | 5%
CCN(CC)CCCn1c(-c2ccccc2)nc2c(N3CCOCC3)nc(C)nc21 | 32µM* | nt | 6% | -15% | nt | 0%
N#C[C@H]1CN[C@H](N)N[C@@H]1N | 2%[11.4 µM] | i | ? | 14%[11.4 µM] | i | -1%[11.5 µM]
O=C(O)C1Nc2c(O)cccc2C2C=CCC12 (configuration not stated) | 7.9µM* | i | ? | 13µM* | i | 4%
